Experimental data reported in PubChem BioAssay.
Values joined by “and” are separate entries in the source; they are usually repeats but may differ in a detail not shown here. Identical values can stand only once. Active and inactive are the calls of the source.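 Rule for the calls, unless noted: active = compounds whose cell count with miR-34 switched on is under 0.7 times the count with it off; inactive = the rest.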

Key:
[1] = viability loss with induced miR-34 in A549 – imaging, A549 dox-inducible miR-34, nuclei and caspase counts, primary screen (AID 1347080); details: A549 miR-34 inducible, Hoechst nuclei count, 48 h; note: test concentration not given here
[2] = MELAS cybrid and Rieske KO viability enhancers – cell-based, MELAS cybrids, Rieske KO mouse fibroblasts, CellTiter-Glo, primary screen (AID 1508586;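 active = mean z-score across replicates of 1.96 or higher in either the MELAS or the Rieske mutant cell line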;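 note: test concentration not given here; z relative to plate mean and SD of compound and empty wells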); details: low glucose
[3] = galactose survival enhancers in mitochondrial complex I cybrids – cell-based, galactose medium, ATP luminescence, primary screen (AID 1645843;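 active = z-score of at least 1.8 in each of two replicates, scored against plate mean and spread of sample wells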;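 note: positive z means more ATP and so rescue of galactose-driven cybrid death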); details: complex I mutant cybrid cells, 72 h, stronger effect = higher value
[4] = stronger effect = lower value, cell number ratio, induced over uninduced
[5] = measured here: relative caspase fold change +Dox/-Dox
[6] = measured here: total cells with miR-34 induction, stronger effect = lower value
[7] = measured here: total cells without miR-34 induction
[8] = MELAS cybrid survival, CellTiter-Glo 48 h, stronger effect = higher value
[9] = Rieske KO mouse fibroblast survival, CellTiter-Glo 72 h

SMILES	fold change [1, 4]	fold change [1, 5]	cell count [1, 6]	cell count [1, 7]	z-score [2, 8]	z-score [2, 9]	z-score [3]
c1cc(-c2nc(Cc3ccsc3)no2)c2nccnc2c1	0.89 (inactive)	0.787	8210	9220	-0.0904 (inactive)	1.15	0.105 (inactive)
CCc1noc(Cn2cnc3sc4c(c3c2=O)CCC(C)C4)n1 (configuration not stated)	0.911 (inactive)	1.55	8510	9340	0.0666 (inactive)	0.0902	-0.515 (inactive)
Nc1nc2cc(C(=O)N3CCN(C(=O)c4ccco4)CC3)ccc2s1	0.879 (inactive)	1.74	8870	10100	-0.277 (inactive)	-0.24	-0.565 (inactive)
Cc1cnc(NCCCn2cccn2)nc1-c1cnn(C)c1	0.862 (inactive)	1.64	9190	10700	-0.223 (inactive)	-0.0144	-0.51 (inactive)
Cc1nc(C)c(-c2ccnc(N)n2)s1	0.869 (inactive)	0.21	8060	9270	0.483 (inactive)	-0.306	-0.255 (inactive)
Cc1cc(-c2cnn(C)c2)nc(N)n1	0.853 (inactive)	1.79	8800	10300	-0.132 (inactive)	-0.642	-0.56 (inactive)
COc1cccc(Cc2noc(-c3nccc4ccccc34)n2)c1	0.933 (inactive)	1.27	8090	8670	0.324 (inactive)	-0.0974	-0.1 (inactive)
O=c1cc(-c2cccnc2)nc(-c2ccc(CN3CCCC(CO)C3)cc2)[nH]1 (configuration not stated)	0.899 (inactive)	2.12	7730	8590	-0.0299 (inactive)	-0.608	-0.56 (inactive)
CCNC(=O)c1cccnc1N1CCN(c2ccc(Cl)cc2)CC1	0.873 (inactive)	0.821	7830	8970	-0.247	2.02	0.35 (inactive)
CCN(CC)C(=O)c1c(NC(=O)c2cccs2)sc2c1CCCC2	1.02 (inactive)	0.802	1650	1620	0.194 (inactive)	0.0357	-0.49 (inactive)
CN(C)CCc1c[nH]c2ccc(CC3COC(=O)N3)cc12 (configuration not stated)	0.908 (inactive) and 0.936 (inactive)	1.13 and 0.401	9680 and 7960	10700 and 8510	-0.0653 (inactive)	0.00529	0.625 (inactive)
Cc1ccc(NC(=O)NCCSCc2ccc(CN(C)C)o2)cc1Cl	0.882 (inactive)	0.585	6630	7520	0.133 (inactive)	-0.401	-1.04 (inactive)
COc1ccc2c(C(=O)N(C)Cc3nonc3C)cc(-c3cnn(C)c3)nc2c1	0.963 (inactive)	1.42	8090	8400	-0.189 (inactive)	-0.423	-0.54 (inactive)
CCn1ncc(NC(=O)Cn2cc(-c3cccc(-n4cccn4)c3)cn2)n1	0.876 (inactive)	1.27	2160	2470	-0.0561 (inactive)	-0.379	-0.505 (inactive)
COc1cc(Cn2cnc3nccnc3c2=O)cc(OC)c1	0.919 (inactive)	2.53	9000	9790	-0.417 (inactive)	-0.582	-0.515 (inactive)
OB(O)c1cc2ccccc2s1	0.864 (inactive)	0.659	7300	8450	-0.459 (inactive)	0.539	0.265 (inactive)
CCCOc1ccc(CC(=O)O)cc1Cl	0.877 (inactive)	0.341	8590	9790	0.699 (inactive)	0.326	0.735 (inactive)
COC1C=CO[C@@]2(C)Oc3c(C)c(O)c4c(O)c(c(C=NN5CCN(C6CCCC6)CC5)c(O)c4c3C2=O)NC(=O)C(C)=CC=CC(C)C(O)C(C)C(O)C(C)C(OC(C)=O)C1C (some centres not stated)	1.26 (inactive) and 0.937 (inactive)	1.41 and 0.74	6670 and 7260	5310 and 7750	-0.432 (inactive)	-0.0629	0.32 (inactive)
O=C(O)c1ccc(B(O)O)cc1	0.887 (inactive)	0.4	8340	9400	0.638 (inactive)	0.194	0.105 (inactive)
CC(O)Cc1cn(C2CCN(c3ncnc4nc[nH]c34)CC2)nn1 (configuration not stated)	0.957 (inactive)	0.915	8270	8650	-0.102 (inactive)	-1.64	-0.52 (inactive)
O=C1NCC(=O)N2CCCC12 (configuration not stated)	0.892 (inactive)	0.892	8240	9240	-0.237 (inactive)	-0.595	0.315 (inactive)
CCc1ccc(CNC(=O)Nc2nc(C)n(C(C)C)n2)nc1	0.86 (inactive)	1.49	7770	9030	0.0188 (inactive)	0.8	-0.525 (inactive)
COc1ccc(CN(C)C(=O)Nc2nc(-c3ccccc3)ns2)cc1	0.886 (inactive)	1.46	6810	7690	-0.0703 (inactive)	0.35	0.77 (inactive)
CC(=O)[C@]1(O)Cc2c(O)c3c(c(O)c2C(OC2CC(N)C(O)C(C)O2)C1)C(=O)c1ccccc1C3=O (some centres not stated)	0.995 (inactive) and 0.89 (inactive)	0.907 and 1.04	734 and 2090	738 and 2350	2.4 (active)	-0.525	-1.88 (inactive)
CC(O)c1cn(C2CCN(c3ncnc4nc[nH]c34)CC2)nn1 (configuration not stated)	0.902 (inactive)	1.71	9250	10300	0.294 (inactive)	-0.198	-0.55 (inactive)
CN(C)c1ccc(C(=O)O)cc1	0.927 (inactive)	0.253	8940	9650	-0.46 (inactive)	0.0916	0.71 (inactive)
